Measured values: PubChem BioAssay
Inconclusive results are not listed. Active and inactive are the calls of the source. Cut-off not given; nearly all actives show AC50 up to about 23 µM.

Assay: growth inhibition of DIPG glioma cells, dose response, cell-based, SU-DIPG-XIII, MIPE5.0, CellTiter-Glo, qHTS (AID 1347064);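 on AC50: cells exposed to compound for 48 hours before the viability read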
Details: SU-DIPG-XIII viability, CellTiter-Glo ATP luminescence

Row | SMILES | outcome | AC50
1 | CN(C)CC/C=C1/c2ccccc2COc2ccc(CC(=O)O)cc21 | inactive | –
2 | CCOC(=O)[C@H](CCc1ccccc1)N[C@@H](C)C(=O)N1[C@H](C(=O)O)C[C@@H]2CCC[C@@H]21 | inactive | –
3 | Cc1ccsc1C(=CCCN1CCC[C@@H](C(=O)O)C1)c1sccc1C | inactive | –
4 | Cn1c(NCCN(CCO)CCCc2ccc([N+](=O)[O-])cc2)cc(=O)n(C)c1=O | inactive | –
5 | Clc1ccc2nsnc2c1NC1=NCCN1 | inactive | –
6 | COc1cccc2c1C(=O)c1c(O)c3c(c(O)c1C2=O)C[C@@](O)(C(=O)CO)C[C@@H]3O[C@H]1C[C@H](N)[C@H](O)[C@H](C)O1 | – | 0.934 µM (active)
7 | Cc1nc2ccc(CN(C)c3ccc(C(=O)N[C@@H](CCC(=O)O)C(=O)O)s3)cc2c(=O)[nH]1 | inactive | –
8 | O=C1N(c2ccccc2)c2ccccc2C1(Cc1ccncc1)Cc1ccncc1 | inactive | –
9 | CC(=O)[C@]1(O)Cc2c(O)c3c(c(O)c2[C@@H](O[C@H]2C[C@H](N)[C@H](O)[C@H](C)O2)C1)C(=O)c1ccccc1C3=O | – | 11.8 µM (active)
